# Compounds with a hit are over-represented: about 17% of the library has one in this group of screens.
# TDP1 cell noCPT: qHTS for Inhibitors of human tyrosyl-DNA phosphodiesterase 1 (TDP1): qHTS in cells in absence of CPT; DT40 Tdp1-/- hTDP1 cells, no CPT, ATP luminescence, 48 h; Potency, µM (series often up to 46.2 µM), without a hit: top-dose activity change, negative = growth inhibition, hits mostly inhibitors; AID 686978, 2013; actives 15% (n = 420,000); note: % is set by controls: 0 for no effect and ±100 for the full control effect; nearly all actives have a fitted effect of over 55% in size
#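 A cellular qHTS used chicken DT40 cells lacking endogenous Tdp1 but carrying stably transfected human TDP1. Compounds were applied without camptothecin, and cell growth kinetics were judged by ATP-dependent luminescence after ≥48 hr.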
# TGFb inhibitor: qHTS for Inhibitors of TGF-b; HepG2 CAGA-GFP TGF-b/SMAD3 reporter, GFP fluorescence, 18 h; TGF-beta stimulated, 500 pg/mL final; Potency, µM (top dose mostly 46.1 µM), without a hit: at the highest dose activity, negative = inhibition, actives largely listed as inhibitors; actives 1.2% (n = 410,000); AID 588855, 2011; note: % is set by controls: 0 for no effect and ±100 for the full control effect; nearly all actives have a fitted effect of over 65% in size
#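 Using HEPG2 CAGA-GFP reporter cells at 1000 cells/well, we pinned test compounds, stimulated with recombinant TGF-beta (500 pg/mL final) and measured total well GFP after 18 h.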
# ATXN viability: Viability Counterscreen for Primary qHTS for Inhibitors of ATXN expression | AID 651635, 2014 | S2 cells (HEK-293 line with an ATXN2-luciferase reporter) viability, CellTiter-Fluor protease fluorescence, 24 h | actives 0.49% (n = 400,000) | Potency, µM (highest dose often 56.7 µM), hits mostly cytotoxic; note: nearly all actives have a fitted effect of over 40% in size
# ATXN2 expr inh: Primary qHTS for Inhibitors of ATXN expression; HEK-293 ATXN2-luciferase reporter, luminescence, 24 h; Potency, µM (series often up to 57 µM), without a hit: top-dose activity change, negative = inhibition, actives largely listed as inhibitors; actives 0.72% (n = 360,000); AID 1745845, 2022; note: % is set by controls: 0 for no effect and ±100 for the full control effect; nearly all actives have a fitted effect of over 55% in size
#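 qHTS (up to 57 uM final) was run with 24 h compound exposure of reporter cells at 37 °C. Each well was multiplexed: SteadyGlo luminescence measured ATXN2-luciferase expression after a fluorogenic Gly-Phe-AFC viability readout (25 uM final).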
# HepG2 tox: qHTS for Inhibitors of TGF-b: Cytotox Counterscreen; actives 0.76% (n = 410,000); HepG2 CAGA-GFP viability, ATP luminescence, 18 h; Potency, µM (highest dose often 46.1 µM), inactives show at the highest dose activity change, negative = cytotoxicity, most hits filed as cytotoxic
#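 HepG2 CAGA-GFP cells (1000/well, DMEM with 1% FBS) received compound, then TGF-beta at 500 pg/mL final, and were incubated 18 hours at 37 degrees C. Viability was read by CellTiter-Glo luminescence. Media-only wells were set as complete cell-killing and DMSO as no toxicity.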
# DT40 TDP1 CPT: qHTS for Inhibitors of human tyrosyl-DNA phosphodiesterase 1 (TDP1): qHTS in cells in presence of CPT | chicken DT40 Tdp1-/-;hTDP1 cells + 20 nM CPT, ATP luminescence, 48 h | Potency, µM (titrated, usually from 46.2 µM), inactives show top-dose activity change, negative = growth inhibition, most hits filed as inhibitors | actives 12% (n = 420,000) | AID 686979, 2013; note: % is set by controls: 0 for no effect and ±100 for the full control effect; nearly all actives have a fitted effect of over 55% in size
#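 Chicken DT40 Tdp1-/- cells stably complemented with human TDP1 were seeded at 400 cells/well in medium containing 20 nM camptothecin, exposed to pin-transferred compounds, and grown at 37 °C for at least 48 hr. Viability was read as ATP luminescence.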
# Starred values were filed as active, the others as inactive; i = inactive; ? = inconclusive; nt = no result shown. Calls come from the whole dose curve; as a rule, active = well fitted curve in the direction sought with a large enough effect; inconclusive = small, poorly fitted or top-dose-only effect, or another doubt; inactive = no such curve, though single readings can be large; an effect the other way counts as inactive or inconclusive. Potency is the fitted concentration of half-maximal effect.
SMILES,TDP1 cell noCPT,TGFb inhibitor,ATXN viability,ATXN2 expr inh,HepG2 tox,DT40 TDP1 CPT
Cc1ccc2c(CN3CCN(c4ccccc4)CC3)cc(=O)oc2c1,-14.0%,3.4%,i,4.3%,12.0%,-4.1%
O=C1C=CC(=O)N1N(c1ccccc1)c1ccccc1,20.6µM*,-33.4%,?,?,-38.2%,10.3µM*
O=C(NC1CCCCC1)c1cc(N2C(=O)CCC2=O)ccc1Cl,1.6%,-0.2%,i,3.5%,-8.3%,2.6%
COc1ccc(NC(=O)C(OC(=O)Cn2cnc3c2c(=O)n(C)c(=O)n3C)c2ccccc2)cc1Cl (stereo not given),11.9%,11.7%,i,16.7%,-5.3%,1.4%
C=Cc1ccc(Cn2c(C)c(C(=O)NCc3ccc4c(c3)OCCO4)sc2=O)cc1,10.3µM*,-10.2%,i,-28.4%,-3.7%,?
CNc1nc(Nc2ccc(C(=O)OC)cc2)c2sccc2n1,14.6µM*,-11.2%,i,-14.0%,-27.3%,13µM*
Nc1ccn([C@@H]2O[C@H](C(=O)N3CCN(c4ccc(Cl)cn4)CC3)[C@@H](O)[C@H]2O)c(=O)n1,16.2%,3.1%,i,2.5%,8.0%,1.0%
O=C(NCc1cccc(Br)c1)C1CC(c2ccccc2C(F)(F)F)=NO1 (stereo not given),18.4µM*,-15.4%,i,-19.9%,5.4%,?
COC(=O)CN1C(=O)C(O)(CC(=O)c2ccc(C)cc2)c2cc(Br)ccc21 (stereo not given),-2.5%,-5.3%,i,0.0%,-12.3%,?
Cc1c(Cl)cccc1NC(=O)Nc1ccc(C(N)=O)cc1,-24.2%,0.1%,i,nt,18.1%,5.7%
COC(=O)c1ccccc1NC(=O)c1nc(S(=O)(=O)Cc2ccccc2F)ncc1Cl,?,-1.8%,i,9.0%,4.5%,-11.1%
COc1cc(S(=O)(=O)NCc2ccccn2)ccc1Cl,?,1.7%,i,17.3%,5.1%,?
O=C(CCSCc1ccccc1F)N1CCN(c2ccc(F)cc2)CC1,25.9µM*,?,nt,nt,-34.4%,?
O=C1C2C3C=CC(C4CC34)C2C(=O)N1/N=C/c1ccc(-c2ccc([N+](=O)[O-])cc2)o1 (stereo not given),?,-1.6%,i,-20.3%,-8.2%,?
COc1ccccc1CNC(=O)c1cc(S(=O)(=O)N2CCCC2)cn1C,-16.2%,-11.6%,i,0.7%,-10.3%,-19.9%
O=S1(=O)CCOC[C@H](c2ccccc2)N1Cc1ccc(Cl)cc1Cl,?,?,nt,nt,-36.4%,?
S=c1[nH]nc(-c2ccco2)n1/N=C/C(Cl)=C/c1ccccc1,14.6µM*,?,?,38.8%,-34.1%,?
C#CCN(C[C@@H]1[C@@H](OC(=O)NCC2CCCCC2)[C@@H](OC(=O)NCC2CCCCC2)CN(C(=O)OC(C)C)N1C(=O)OC(C)C)S(=O)(=O)c1ccc(C)cc1,7.31µM*,-15.2%,i,7.2%,2.7%,9.2µM*
C/C(CC(=O)Nc1cccc(Cl)c1)=N\NC(=O)Cc1ccc(Cl)cc1,-29.7%,-16.2%,i,-11.5%,-33.5%,-20.9%
CC(Cc1cccs1)NC(=O)Nc1ccccc1 (stereo not given),-8.9%,-13.8%,i,10.2%,-9.7%,-28.0%
CN(C)C1CCN(Cc2cc(COCc3ccccc3)c3cccnc3c2O)C1 (stereo not given),nt,?,?,?,-13.2%,nt
Cc1cccc(OCC(=O)NCc2ccc3c(c2)CCN3C(=O)c2ccccc2)c1,23.1µM*,31.6%,nt,nt,-0.9%,?
COc1ccccc1CC(=O)Nc1cc(OC)c(NC(=O)c2ccccc2)cc1OC,13µM*,4.4%,i,-14.4%,-9.0%,-59.2%
COc1ccccc1C=CC(=O)C=Cc1ccccc1OC,3.26µM*,10µM*,nt,16.8µM*,-94.2%,4.61µM*
Cc1ccc(OCc2nnn(CC(=O)NS(=O)(=O)c3c(C)noc3C)c2-c2ccccc2)cc1,1.03µM*,0.1%,i,10.0%,-1.0%,?
SMILES,TDP1 cell noCPT,TGFb inhibitor,ATXN viability,ATXN2 expr inh,HepG2 tox,DT40 TDP1 CPT
CCc1ccc(NC(=O)c2sc3nc(C)cc(C)c3c2NC(=O)c2ccccc2OC)cc1,nt,0.9%,i,21.6%,-60.9%,nt
O=C(Nc1cc(-c2ccccc2)sc1C(=O)O)c1cccc(F)c1,14.6µM*,?,i,0.0%,-32.9%,?
COC[C@H]1CCCN1c1ccc2c(c1)O[C@H](COCc1ccccc1)CN([C@@H](C)c1ccccc1)S2(=O)=O,16.4µM*,nt,i,11.3%,nt,?
Cc1cc(C(=O)N/N=C/c2ccc(N(C)C)o2)cs1,16.4µM*,-21.1%,i,4.1%,-22.5%,23.1µM*
Cc1ccc(S(=O)(=O)NC(=O)c2ccccc2C)cc1,10.7%,1.1%,i,2.3%,4.1%,1.4%
C=CCn1c(CNc2ccccc2)nnc1SCC(=O)N/N=C/c1ccccc1O,?,?,i,17.8µM*,-28.4%,?
O=C(C=Cc1cccnc1)NCCCCC1CCN(C(=O)c2ccccc2)CC1,nt,nt,nt,3.8%,nt,nt
COc1cccc(N=C(N)N=C(N)N)c1,-1.7%,24.1%,i,3.6%,33.6%,2.7%
Cc1ccc(C)c(S(=O)(=O)N2CCN(C(=O)[C@@H](NC(=O)c3ccc(F)cc3)C(C)C)CC2)c1,20.6µM*,-28.6%,i,nt,-4.7%,?
